Assay [1] concerns the target Estrogen-related receptor gamma (Homo sapiens) (UniProt P62508). Put plainly: ATG_ERRg_TRANS: Attagene TRANS-FACTORIAL HepG2 Assay for human Estrogen-Related Receptor gamma (ERRg) (AID 2282977; active = hit-call score of the fitted dose curve at least 0.9, where 1 is the maximum;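 also: hits increase reporter signal over DMSO so potencies reflect activators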). The settings on record: HepG2 Attagene TRANS reporter, ERRg transactivation. The method, boiled down:
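Transfect HepG2 with multiple GAL4-UAS reporter transcription units; dose chemicals 24 h; isolate RNA, reverse-transcribe with oligo(dT), PCR-amplify, label with 6-FAM, digest with HpaI; size fragments by capillary electrophoresis. DMSO serves as negative control.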

For assay [2], the target named is Glucocorticoid receptor (Homo sapiens) (UniProt P04150). Put plainly: ATG_GR_TRANS: Attagene TRANS-FACTORIAL HepG2 Assay for human Glucocorticoid Receptor (GR) (AID 2282978; active = hit-call score of the fitted dose curve at least 0.9, where 1 is the maximum;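 also: activators score as hits since higher reporter transcript over DMSO is fitted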). The settings on record: HepG2 Attagene TRANS GR reporter, mRNA transcription. The method, boiled down:
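Measurement of GAL4-UAS-driven reporter mRNA in human HepG2 liver cells 24 h post-dosing, using RT-PCR with fluorescent labelling and capillary electrophoresis; the transfected constructs report exogenous NR-GAL4 chimera activity, fitted upward against DMSO.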

Assay [3] concerns the target Bile acid receptor (Homo sapiens) (UniProt Q96RI1). The assay is described as follows: ATG_FXR_TRANS: Attagene TRANS-FACTORIAL HepG2 Assay for Farnesoid X Receptor (FXR) (AID 2282979; active = hit-call score of the fitted dose curve at least 0.9, where 1 is the maximum;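 also: hits raise reporter mRNA above DMSO so AC50 marks FXR activation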). The settings on record: HepG2 Attagene TRANS FXR-GAL4 reporter transcription. The method, boiled down:
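Reporter transcripts from transfected HepG2 cells were measured 24 h after dosing, using RT-PCR with capillary electrophoresis of 6-FAM-labelled fragments. The read-out reflects activity of exogenous FXR-Gal4 chimera on GAL4-UAS units, with induction relative to DMSO.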

For assay [4], the target named is Hepatocyte nuclear factor 4-alpha (Homo sapiens) (UniProt P41235). Put plainly: ATG_HNF4a_TRANS: Attagene TRANS-FACTORIAL HepG2 Assay for human Hepatocyte Nuclear Factor 4 alpha (HNF4a) (AID 2282982; active = hit-call score of the fitted dose curve at least 0.9, where 1 is the maximum). To be noted: HepG2 HNF4a transactivation reporter, mRNA readout. The method, boiled down: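 Cells used were human HepG2, transiently carrying GAL4-UAS reporter units read out against exogenous NR-GAL4 chimeras. Reporter transcript levels after 24 h dosing were quantified by fluorescent RT-PCR and capillary electrophoresis.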
Sequence of Hepatocyte nuclear factor 4-alpha (Homo sapiens) (P41235 whole entry, looked up, the tested form may be a part): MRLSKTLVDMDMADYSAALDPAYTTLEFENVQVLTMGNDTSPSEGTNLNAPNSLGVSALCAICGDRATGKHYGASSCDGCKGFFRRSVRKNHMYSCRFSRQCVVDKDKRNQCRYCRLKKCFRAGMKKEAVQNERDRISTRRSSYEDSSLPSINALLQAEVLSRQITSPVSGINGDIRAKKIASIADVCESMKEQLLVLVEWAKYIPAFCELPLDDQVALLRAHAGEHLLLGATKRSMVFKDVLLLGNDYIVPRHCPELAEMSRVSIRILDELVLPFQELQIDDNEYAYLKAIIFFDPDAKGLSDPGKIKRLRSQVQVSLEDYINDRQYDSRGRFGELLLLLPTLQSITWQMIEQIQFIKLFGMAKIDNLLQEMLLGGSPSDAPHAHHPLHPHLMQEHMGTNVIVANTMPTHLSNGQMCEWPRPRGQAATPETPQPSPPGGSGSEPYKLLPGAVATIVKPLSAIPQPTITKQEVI

Assay [5] is described as follows: ATG_M_32_TRANS: Attagene TRANS-FACTORIAL HepG2 Assay for M32 Transcription Factor (Internal Marker) (AID 2282984; active = hit-call score of the fitted dose curve at least 0.9, where 1 is the maximum;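 also: transcript level of a background control reporter unit measured by RT-PCR and capillary electrophoresis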). To be noted: HepG2 Attagene TRANS M32 internal marker reporter. The method, boiled down:
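Human hepatoma HepG2, transient MRTU transfection, 24 h treatment. RNA → RT-PCR → fluorescent primer extension → HpaI digest (2 h, 37 C) → CE. Positive-direction fit vs DMSO.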

Assay [6] concerns the target Nuclear receptor subfamily 4 group A member 2 (Homo sapiens) (UniProt P43354). The assay is described as follows: ATG_NURR1_TRANS: Attagene TRANS-FACTORIAL HepG2 Assay for human Nuclear Receptor Related Protein 1 (NURR1) (AID 2282985; active = hit-call score of the fitted dose curve at least 0.9, where 1 is the maximum). To be noted: HepG2 Attagene TRANS reporter, mRNA readout. In short, it runs like this:
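After 24 h chemical dosing, total RNA from transiently transfected HepG2 cells was reverse-transcribed and reporter cDNA PCR-amplified, FAM-labelled and analysed by capillary electrophoresis. Activity fitted in positive direction, DMSO as negative control.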

Assay [7] addresses Transcriptional activator Myb (Homo sapiens) (UniProt P10242). The assay is described as follows: ATG_Myb_CIS: Attagene CIS-FACTORIAL HepG2 Assay for human Myeloblastosis (Myb) Proto-Oncogene Transcription Factor (AID 2282986). To be noted: HepG2 Attagene CIS-FACTORIAL Myb reporter transcription; actives raise or lower the signal. In short, it runs like this:
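Fluorescence signals from capillary electrophoresis of RT-PCR-amplified reporter cDNA give the read-out. Cells: HepG2 transfected with multiple cis-regulated reporter units. Exposure lasts 24 hours; DMSO defines baseline for gain or loss of signal.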

Assay [8] has as its target Nuclear respiratory factor 1 (Homo sapiens) (UniProt Q16656). Put plainly: ATG_NRF1_CIS: Attagene CIS-FACTORIAL HepG2 Assay for human Nuclear Respiratory Factor 1 (NRF1) Orphan Gene (AID 2282987). The settings on record: HepG2 NRF1 cis-element reporter, Attagene multiplex; actives raise or lower the signal. The method, boiled down: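 Transcriptional reporter readout, one component of a 52-endpoint multiplexed HepG2 panel. Exposure 24 h; mRNA detected via RT-PCR and fluorescent capillary electrophoresis; fitting in both directions against DMSO.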

Assay [9] can be described thus: ATG_NFI_CIS: Attagene CIS-FACTORIAL HepG2 Assay for human Nuclear Factor I (NFI) (AID 2282989). To be noted: HepG2 cis-regulatory reporter, NFI response element transcription; actives raise or lower the signal. The method, boiled down:
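Endogenous TF activity in HepG2 cells transiently transfected with cis-element-driven multiplexed reporter units, read 24 h after dosing. Reporter mRNA quantified by RT-PCR, 6-FAM labelling, HpaI digestion and capillary electrophoresis; bidirectional fit versus DMSO.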

Assay [10] concerns the target Myc proto-oncogene protein (Homo sapiens) (UniProt P01106). The assay is described as follows: ATG_Myc_CIS: Attagene CIS-FACTORIAL HepG2 Assay for human Myelocytomatosis (Myc) Proto-Oncogene Transcription Factor (AID 2282990). The settings on record: HepG2, Attagene cis-reporter transcription factor activity; actives raise or lower the signal. The method, boiled down:
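HepG2 cells transiently transfected with multiple cis-promoter-driven reporter transcription units, so endogenous TF activity is read. After 24 h compound exposure, reporter mRNA was quantified by RT-PCR, 6-FAM labelling, HpaI digestion and capillary electrophoresis; bidirectional fit versus DMSO.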

Assay [11] in a line: ATG_NRF2_ARE_CIS: Attagene CIS-FACTORIAL HepG2 Assay for human Nuclear Factor Erythroid 2 Related Factor 2 (NFR2) response to Antioxidant Response Elements (ARE) (AID 2282992).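 As to AC50: reporter mRNA level measured by RT-PCR and capillary electrophoresis fluorescence.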 The settings on record: HepG2 Attagene ARE/NRF2 reporter, transcription factor activity; actives raise or lower the signal. The method, boiled down: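 Transient MRTU transfection of HepG2; 24 h compound exposure; TriZol RNA, RT with oligo(dT), PCR, 6-FAM primer extension, HpaI cut, CE. Bidirectional fit vs DMSO.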

Assay [12] is described as follows: ATG_Oct_MLP_CIS: Attagene CIS-FACTORIAL HepG2 Assay for human Octamer-Binding Transcription Factor (Oct) (AID 2282993). To be noted: HepG2 Attagene cis-factorial Oct reporter, mRNA; actives raise or lower the signal. In short, it runs like this:
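HepG2 cells transiently transfected with cis-element-driven reporter transcription units (endogenous TF activity); 24 h compound exposure. Reporter mRNA quantified by RT-PCR, 6-FAM labelling, HpaI digestion and capillary electrophoresis; bidirectional fit versus DMSO baseline.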

In assay [13] the target is Cellular tumor antigen p53 (Homo sapiens) (UniProt P04637). The assay is described as follows: ATG_p53_CIS: Attagene CIS-FACTORIAL HepG2 Assay for human p53 Transcription Factor (AID 2282994). To be noted: HepG2 p53 cis-element reporter, Attagene mRNA; actives raise or lower the signal. The method, boiled down:
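HepG2, transient MRTU transfection (cis promoter elements, endogenous TFs); 24 h dosing; RNA isolation, RT-PCR, 6-FAM primer extension, HpaI digest, CE fluorescence; bidirectional fit vs DMSO.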

A short description of assay [14]: BSK_3C_TissueFactor: BioMAP Diversity Plus: 3C Assay for Tissue Factor Biomarker Activity (AID 2282997). To be noted: BioMAP 3C HUVEC, tissue factor biomarker readout; actives raise or lower the signal. In short, it runs like this:
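Dosing of human umbilical vein endothelial cells preceded a 24 h incubation. Tissue Factor was then read by ELISA, with increases and decreases both scored relative to DMSO controls.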

A short description of assay [15]: BSK_3C_uPAR: BioMAP Diversity Plus: 3C Assay for Urokinase-type plasminogen activator receptor (uPAR) Biomarker Activity (AID 2282998). The settings on record: BioMAP 3C HUVEC, uPAR biomarker ELISA; actives raise or lower the signal. In short, it runs like this: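 Primary human umbilical vein endothelial cells, 3C system; surface uPAR measured by ELISA 24 h after dosing. Cytotoxicity via SRB total protein in parallel cultures; bidirectional fit against DMSO.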
In general terms: In an ELISA, binding on a coated surface is turned into a signal by an enzyme label.

Assay [16] has as its target Oxysterols receptor LXR-alpha (Homo sapiens) (UniProt Q13133). The assay is described as follows: ATG_LXRa_TRANS: Attagene TRANS-FACTORIAL HepG2 Assay for human Liver X Receptor alpha (LXRa) (AID 2282980; active = hit-call score of the fitted dose curve at least 0.9, where 1 is the maximum). The settings on record: HepG2 Attagene TRANS reporter, LXRa transactivation. The method, boiled down:
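Chemical-induced reporter mRNA measured by RT-PCR with fluorescent labelling and capillary electrophoresis after 24 h dosing of transiently transfected HepG2 cells expressing exogenous NR-Gal4 chimeras; increases scored against DMSO baseline.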

For assay [17], the target named is Oxysterols receptor LXR-beta (Homo sapiens) (UniProt P55055). Put plainly: ATG_LXRb_TRANS: Attagene TRANS-FACTORIAL HepG2 Assay for human Liver X Receptor beta (LXRb) (AID 2282981; active = hit-call score of the fitted dose curve at least 0.9, where 1 is the maximum). To be noted: HepG2 Attagene TRANS GAL4-LXRb reporter, mRNA. In short, it runs like this:
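In this TRANS format, exogenous chimeric NR-Gal4 protein activity, not endogenous factors, drives reporter expression in transfected human HepG2 cells. Exposure lasted 24 h; reporter mRNA was read by fluorescent capillary electrophoresis.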

The nature of assay [18]: ATG_M_06_TRANS: Attagene TRANS-FACTORIAL HepG2 Assay for M06 Transcription Factor (Internal Marker) (AID 2282983; active = hit-call score of the fitted dose curve at least 0.9, where 1 is the maximum). The settings on record: HepG2 Attagene TRANS M06 internal marker reporter. The method, boiled down:
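Cells: HepG2, transient multi-reporter transfection. Exposure: 24 h. Detection: RT-PCR, 6-FAM labelling, HpaI digestion (2 h, 37 °C), capillary electrophoresis. Baseline: DMSO.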

The nature of assay [19]: ATG_NF_kB_CIS: Attagene CIS-FACTORIAL HepG2 Assay for human Nuclear Factor Kappa B (NF-kB) (AID 2282991). The settings on record: HepG2 Attagene cis-factorial NF-kB reporter mRNA; actives raise or lower the signal. The method, boiled down: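 HepG2, transient multi-reporter transfection, cis promoter elements (endogenous TFs). 24 h exposure. Total RNA → RT → PCR → 6-FAM label → HpaI → CE. Gain/loss vs DMSO.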

Records with an inconclusive call do not appear. The source made the active and inactive calls. The calls were made as follows, unless noted: active = hit-call score of the fitted dose curve at least 0.9, where 1 is the maximum; inactive = score below 0.9.

Sequence of Bile acid receptor (Homo sapiens) (Q96RI1 whole entry, looked up, the tested form may be a part): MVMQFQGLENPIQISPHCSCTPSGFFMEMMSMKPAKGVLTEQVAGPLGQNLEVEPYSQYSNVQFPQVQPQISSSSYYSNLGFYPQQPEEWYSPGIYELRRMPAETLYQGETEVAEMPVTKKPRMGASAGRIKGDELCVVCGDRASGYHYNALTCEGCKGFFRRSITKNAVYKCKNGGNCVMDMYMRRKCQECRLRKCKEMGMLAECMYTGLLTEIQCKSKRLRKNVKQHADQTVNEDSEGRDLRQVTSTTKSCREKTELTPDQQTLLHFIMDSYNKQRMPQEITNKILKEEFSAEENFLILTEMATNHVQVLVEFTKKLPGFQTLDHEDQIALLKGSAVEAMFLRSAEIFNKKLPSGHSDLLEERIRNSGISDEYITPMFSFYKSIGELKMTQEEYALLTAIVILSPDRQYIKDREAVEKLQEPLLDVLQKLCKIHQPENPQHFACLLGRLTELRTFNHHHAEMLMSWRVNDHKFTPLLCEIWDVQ
Sequence of Nuclear respiratory factor 1 (Homo sapiens) (Q16656 whole entry, looked up): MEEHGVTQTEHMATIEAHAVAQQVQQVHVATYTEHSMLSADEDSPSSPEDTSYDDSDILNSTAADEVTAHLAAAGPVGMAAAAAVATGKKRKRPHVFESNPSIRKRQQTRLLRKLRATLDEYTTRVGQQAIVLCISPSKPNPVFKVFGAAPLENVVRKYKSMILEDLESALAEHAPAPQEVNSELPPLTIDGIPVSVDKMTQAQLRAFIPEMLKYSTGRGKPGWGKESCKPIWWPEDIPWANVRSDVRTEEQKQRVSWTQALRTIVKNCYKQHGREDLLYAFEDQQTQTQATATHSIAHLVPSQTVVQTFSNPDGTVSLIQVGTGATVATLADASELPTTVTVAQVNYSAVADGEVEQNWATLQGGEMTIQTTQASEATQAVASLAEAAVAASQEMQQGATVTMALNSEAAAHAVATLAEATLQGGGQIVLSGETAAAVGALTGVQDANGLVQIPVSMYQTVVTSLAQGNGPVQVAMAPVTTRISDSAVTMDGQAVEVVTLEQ
Sequence of Myc proto-oncogene protein (Homo sapiens) (P01106 whole entry, looked up): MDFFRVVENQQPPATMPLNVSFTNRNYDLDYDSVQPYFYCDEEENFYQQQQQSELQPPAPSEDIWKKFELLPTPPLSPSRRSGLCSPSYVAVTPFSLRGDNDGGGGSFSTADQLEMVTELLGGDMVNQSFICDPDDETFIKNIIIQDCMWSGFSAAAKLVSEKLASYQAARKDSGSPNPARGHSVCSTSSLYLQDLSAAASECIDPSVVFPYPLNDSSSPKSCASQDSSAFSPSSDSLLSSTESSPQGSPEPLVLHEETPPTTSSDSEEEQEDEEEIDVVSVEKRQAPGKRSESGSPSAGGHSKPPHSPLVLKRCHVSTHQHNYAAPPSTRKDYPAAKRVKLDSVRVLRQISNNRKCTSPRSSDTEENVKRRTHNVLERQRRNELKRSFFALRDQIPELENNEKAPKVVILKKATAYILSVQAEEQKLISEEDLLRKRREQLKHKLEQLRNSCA
Sequence of Nuclear receptor subfamily 4 group A member 2 (Homo sapiens) (P43354 whole entry, looked up): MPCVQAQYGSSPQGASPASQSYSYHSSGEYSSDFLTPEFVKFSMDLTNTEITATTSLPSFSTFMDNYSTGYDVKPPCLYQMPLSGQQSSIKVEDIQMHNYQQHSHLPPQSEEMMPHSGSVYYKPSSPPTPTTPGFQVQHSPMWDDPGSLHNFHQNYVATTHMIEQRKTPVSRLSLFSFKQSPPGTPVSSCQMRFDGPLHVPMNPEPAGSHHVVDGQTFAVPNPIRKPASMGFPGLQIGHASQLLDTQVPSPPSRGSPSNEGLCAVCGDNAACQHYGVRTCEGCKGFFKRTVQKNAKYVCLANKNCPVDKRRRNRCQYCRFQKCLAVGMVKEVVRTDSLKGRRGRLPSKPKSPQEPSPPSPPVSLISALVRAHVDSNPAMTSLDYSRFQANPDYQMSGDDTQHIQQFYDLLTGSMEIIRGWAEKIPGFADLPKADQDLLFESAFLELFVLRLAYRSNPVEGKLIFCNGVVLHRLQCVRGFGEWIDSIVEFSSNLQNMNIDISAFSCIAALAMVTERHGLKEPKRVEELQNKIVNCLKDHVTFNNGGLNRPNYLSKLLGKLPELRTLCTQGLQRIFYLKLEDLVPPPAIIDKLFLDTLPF
Sequence of Estrogen-related receptor gamma (Homo sapiens) (P62508 whole entry, looked up, the tested form may be a part): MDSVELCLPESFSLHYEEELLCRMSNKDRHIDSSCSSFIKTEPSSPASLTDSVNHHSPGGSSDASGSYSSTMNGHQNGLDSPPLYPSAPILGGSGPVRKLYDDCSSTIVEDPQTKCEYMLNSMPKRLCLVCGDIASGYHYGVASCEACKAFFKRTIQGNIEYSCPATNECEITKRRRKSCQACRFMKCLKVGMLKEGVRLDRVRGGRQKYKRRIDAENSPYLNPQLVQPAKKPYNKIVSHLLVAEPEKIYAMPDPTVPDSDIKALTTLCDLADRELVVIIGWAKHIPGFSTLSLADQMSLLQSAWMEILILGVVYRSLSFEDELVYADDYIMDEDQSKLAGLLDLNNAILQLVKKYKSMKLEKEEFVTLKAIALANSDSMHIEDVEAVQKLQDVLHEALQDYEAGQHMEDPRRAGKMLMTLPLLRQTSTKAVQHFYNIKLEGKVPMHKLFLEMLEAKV
Sequence of Glucocorticoid receptor (Homo sapiens) (P04150 whole entry, looked up, the tested form may be a part): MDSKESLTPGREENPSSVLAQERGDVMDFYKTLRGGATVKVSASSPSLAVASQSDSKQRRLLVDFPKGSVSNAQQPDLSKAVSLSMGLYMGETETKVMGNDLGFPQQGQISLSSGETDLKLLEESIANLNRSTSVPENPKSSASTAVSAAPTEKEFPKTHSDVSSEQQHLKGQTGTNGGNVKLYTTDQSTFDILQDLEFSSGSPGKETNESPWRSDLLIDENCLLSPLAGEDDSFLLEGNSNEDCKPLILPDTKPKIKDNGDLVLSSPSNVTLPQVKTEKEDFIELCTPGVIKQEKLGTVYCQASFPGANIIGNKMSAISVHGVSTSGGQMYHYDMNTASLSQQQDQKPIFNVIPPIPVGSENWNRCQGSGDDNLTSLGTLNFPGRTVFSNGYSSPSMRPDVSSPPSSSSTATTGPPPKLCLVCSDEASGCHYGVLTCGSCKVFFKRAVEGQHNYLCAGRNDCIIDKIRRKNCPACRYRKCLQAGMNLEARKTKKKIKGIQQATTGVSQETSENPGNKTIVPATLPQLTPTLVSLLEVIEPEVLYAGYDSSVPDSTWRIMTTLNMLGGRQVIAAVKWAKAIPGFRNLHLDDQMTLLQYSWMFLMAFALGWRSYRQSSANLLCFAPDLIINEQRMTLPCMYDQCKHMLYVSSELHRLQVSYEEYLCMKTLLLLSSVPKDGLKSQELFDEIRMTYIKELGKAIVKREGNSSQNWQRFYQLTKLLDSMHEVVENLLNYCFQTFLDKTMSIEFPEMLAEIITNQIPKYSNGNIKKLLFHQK
Sequence of Transcriptional activator Myb (Homo sapiens) (P10242 whole entry, looked up): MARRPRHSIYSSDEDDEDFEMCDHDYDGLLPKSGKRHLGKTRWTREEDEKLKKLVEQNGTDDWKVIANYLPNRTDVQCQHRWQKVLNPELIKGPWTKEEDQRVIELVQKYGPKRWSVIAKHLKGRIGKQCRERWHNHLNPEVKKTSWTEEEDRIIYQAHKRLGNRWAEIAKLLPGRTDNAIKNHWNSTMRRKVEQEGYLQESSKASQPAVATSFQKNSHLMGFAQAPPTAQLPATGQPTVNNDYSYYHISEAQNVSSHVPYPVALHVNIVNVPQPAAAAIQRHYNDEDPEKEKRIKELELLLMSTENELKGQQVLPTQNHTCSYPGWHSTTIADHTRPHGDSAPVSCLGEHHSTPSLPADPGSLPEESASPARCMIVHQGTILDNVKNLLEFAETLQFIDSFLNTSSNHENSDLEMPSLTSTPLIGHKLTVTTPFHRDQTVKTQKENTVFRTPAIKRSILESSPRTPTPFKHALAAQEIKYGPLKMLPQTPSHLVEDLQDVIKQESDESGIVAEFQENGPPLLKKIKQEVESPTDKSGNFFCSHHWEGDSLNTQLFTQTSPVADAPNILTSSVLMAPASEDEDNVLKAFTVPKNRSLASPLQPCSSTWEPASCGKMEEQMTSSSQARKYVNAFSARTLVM
Sequence of Cellular tumor antigen p53 (Homo sapiens) (P04637 whole entry, looked up): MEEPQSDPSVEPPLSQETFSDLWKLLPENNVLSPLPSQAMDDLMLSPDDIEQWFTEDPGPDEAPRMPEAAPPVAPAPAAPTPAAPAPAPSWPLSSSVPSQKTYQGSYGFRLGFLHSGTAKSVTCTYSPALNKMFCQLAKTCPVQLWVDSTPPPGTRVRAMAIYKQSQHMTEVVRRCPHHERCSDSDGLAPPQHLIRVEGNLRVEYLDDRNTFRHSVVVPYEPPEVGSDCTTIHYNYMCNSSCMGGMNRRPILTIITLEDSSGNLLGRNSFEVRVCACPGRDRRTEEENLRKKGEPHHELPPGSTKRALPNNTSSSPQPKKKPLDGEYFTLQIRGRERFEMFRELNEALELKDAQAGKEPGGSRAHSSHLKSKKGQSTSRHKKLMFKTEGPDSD

For the compound `CCCCC1C(=O)N(c2ccccc2)N(c2ccccc2)C1=O`, the result in [1], in assay [2], in [3], in assay [4], in assay [5] and in assay [6] was inactive. The call in [7], in [8], in assay [9], in [10], in assay [12] and in assay [13] was inactive. In assay [14], the outcome was inactive. The figures for the AC50 in assay [11] and in [15] were 6.46 µM (active) and 10.2 µM (active), respectively.

For `CC(C)(c1ccccc1)c1ccc(Nc2ccc(C(C)(C)c3ccccc3)cc2)cc1`, the call in assay [1], in assay [2], in assay [16], in [17], in assay [18] and in assay [7] was inactive. Further, the compound was classed as inactive in assay [8], in assay [9], in assay [10], in [19], in assay [11] and in assay [12]. Also, the outcome in [13] was inactive.

As for `CC1=CP(=O)(c2ccccc2)CC1` (stereo unspecified), the compound was called inactive in [1], in assay [2], in assay [3], in assay [6], in assay [7] and in assay [8]. The result in [9], in assay [10], in assay [11] and in assay [13] was inactive.

For `CC(C)(CO)C(O)C(=O)NCCCO` (stereo unspecified), the outcome in assay [1], in [3], in assay [16], in [4], in [18] and in [6] was inactive. The outcome in assay [7], in assay [8], in [9], in assay [10], in [19] and in [11] was inactive. The outcome in [12] was inactive.

For the compound `CC(Cl)COP(=O)(OCC(C)Cl)OCC(C)Cl` (stereo unspecified), the compound was classed as inactive in assay [1], in [2], in assay [17], in assay [4], in assay [5] and in [6]. For the same compound, the compound was called inactive in [7], in assay [8], in assay [9], in [10], in [19] and in assay [11]. In addition, the call in assay [13], in assay [14] and in assay [15] was inactive.

The AC50 is the concentration giving half of the maximal activity seen.
